# NALP3 yeast inh: NALP3 inflammasome inhibitors in reconstituted yeast, primary screen, luminescence, uHTS; inhibition, % at 10 µM; Yeast reconstituted NLRP3/ASC/caspase-1, beta-gal luminescence, 24 h; 330,000 compounds, 0.39% hits;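 active = inhibition of 50% or more; inactive = inhibition below 50%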
# V-ATPase pHluor: regulators of yeast V-ATPase proton pumping, primary screen, pHLuorin cytosolic pH fluorescence. S. cerevisiae. response, % at 10 µM. 350,000 compounds, 0.37% hits. AID 504577, 2011; in the data active = response mostly above about 7.3%, no sharp cut-off; inactive = mostly below about 5.4%; also: actives read high
# NALP1 inh: NALP1 inflammasome inhibitors in reconstituted yeast, colorimetric, S. cerevisiae, triplicate retest | 280,000 compounds, 0.61% hits | AID 2071, 2009 | inhibition, % at 10 µM | S. cerevisiae NALP1/ASC/caspase-1 growth, X-gal OD620, 72 h; in the data active = inhibition mostly above about 24%, no sharp cut-off; inactive = mostly below about 32%
# tim23-1 inh: growth inhibitors of tim23-1 mutant yeast, primary screen, luminescence, uHTS; S. cerevisiae tim23-1 growth, BacTiter-Glo luminescence, 24 h; inhibition, % at 20 µM; 330,000 compounds, 1.3% hits; AID 463212, 2010;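 active = growth inhibition of the mutant yeast at or above 50%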;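 also: temperature-sensitive mutant grown at 25 °C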
# TIM10 inh: growth inhibitors of isogenic TIM10 control yeast, primary screen, counter-screen for tim10-1 yeast inhibitor project, luminescence, uHTS; S. cerevisiae TIM10 strain growth, BacTiter-Glo luminescence, 24 h; inhibition, % at 10 µM; 330,000 compounds, 1.4% hits; AID 463195, 2010;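 active = inhibition of 40% or more at the single tested concentration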;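 also: wild-type TIM10 isogenic control strain grown at permissive 25 °C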
# tim10-1 inh: growth inhibitors of tim10-1 mutant yeast, primary screen, luminescence, uHTS. S. cerevisiae tim10-1 ts strain growth, BacTiter-Glo, 24 h. inhibition, % at 20 µM. 330,000 compounds, 2.2% hits. AID 463190, 2010;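 active = inhibition of at least 40%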;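 also: mutant grown at 25 °C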
# tim10-1 confirm: growth inhibitors of tim10-1 mutant yeast, confirmation, single concentration, luminescence, S. cerevisiae; shares compounds with tim10-1 inh; S. cerevisiae tim10-1 ts strain growth, BacTiter-Glo, 24 h; inhibition, % at 20 µM; 7,400 compounds, 56% hits; AID 463213, 2010;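 active = inhibition of yeast growth at or above a set limit in either of two repeat tests at 20 µM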;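 also: tim10-1 mutant grown at permissive 25 °C to find synthetic lethal compounds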
# tim10 confirm: growth inhibitors of wild-type TIM10 yeast, confirmation, counter-screen for tim10-1 synthetic lethality project, single concentration, luminescence, S. cerevisiae. shares compounds with TIM10 inh. S. cerevisiae tim10 strain growth, BacTiter-Glo luminescence, 24 h. inhibition, % at 10 µM. 4,600 compounds, 63% hits. AID 463215, 2010;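 active = inhibition of yeast growth at or above a set limit in either of two replicates at 10 µM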; also: this counterscreen used the strain with wild-type TIM10
# A number is an active result; n = inactive; x = not tested or not shown. Sampled rows, rich in hits. Any-hit rate of the full collection: about 4.2%.
SMILES,NALP3 yeast inh,V-ATPase pHluor,NALP1 inh,tim23-1 inh,TIM10 inh,tim10-1 inh,tim10-1 confirm,tim10 confirm
O=C(Nc1cccc(Cl)c1)NC1CCCCC1,n,n,n,n,49.5,41.4,32.5,n
Cc1ccc(Cn2c(O)c(N=O)c3ccccc32)cc1,n,n,n,n,n,n,x,x
Cc1onc(-c2ccccc2)c1C(=O)N/N=C/c1cc(Br)c(Br)o1,n,n,n,n,n,n,x,x
CN(C)CCCNS(=O)(=O)c1ccc(N2CCC(c3ccc(Cl)cc3)=N2)cc1,n,x,n,n,52,59,40,50
O=C(COC(=O)COc1cccc(C(F)(F)F)c1)NC(=O)NC1CCCCC1,n,n,x,n,n,n,x,x
COc1cccc(OCC(=O)Nc2ccccc2C(=O)Nc2ccc(C(=O)O)cc2)c1,n,n,n,n,n,n,x,x
CS(=O)(=O)c1ccc(C(=O)OCc2nnc(-c3ccc(Cl)cc3)o2)cc1[N+](=O)[O-],n,n,n,n,51.5,58.7,55.7,41.0
CC1CCCN(C(=O)c2ccc([N+](=O)[O-])o2)C1 (centres undefined),n,n,n,n,45.9,56.9,40.2,40.2
CCCN1C(=O)/C(=C/c2ccncc2)SC1=S,n,n,n,n,53,45,n,n
NC(=O)/C=C\C(=O)Nc1cccc(C(F)(F)F)c1,n,n,61,n,56,61,55,66
CSCCC(NC(=O)c1ccco1)C(=O)NCC1CCCO1 (centres undefined),n,n,x,n,n,n,x,x
CCc1nnc(NC(=O)CSc2nnc(-c3ccccc3O)n2CC)s1,n,n,n,n,n,n,x,x
CS(=O)(=O)c1ccc(Sc2nc3ccccc3s2)c([N+](=O)[O-])c1,n,n,n,n,42,46,38,n
Cc1cc(C(=O)Nc2ccc3ccccc3c2)c(C)o1,n,n,n,n,n,n,x,x
CCCCCC(=O)c1c(C)[nH]c(C(=O)OCC)c1C,n,n,n,n,n,n,x,x
COc1ccccc1N1CCN(C2CCCN(C(=O)CC(F)(F)F)C2)CC1 (centres undefined),n,n,n,n,n,n,x,x
O=C(CNc1cccc(C(F)(F)F)c1)N/N=C/c1cccc(Br)c1,n,n,n,n,49,44,n,n
Cc1cc(C)c2nc3nc(C)c(C)cc3c(N)c2c1,n,n,n,n,81,62,71,81
Cc1ccc(C(=O)N[C@@H](Cc2ccccc2)C(=O)N2CCC3(CC2)NCCc2[nH]cnc23)cc1C,n,n,n,n,n,n,x,x
OC(CNCC(c1ccc(Cl)cc1Cl)c1c[nH]c2ccccc12)c1ccccc1 (centres undefined),n,n,n,n,59,54,n,61
O=C(CC1Sc2ccccc2NC1=O)NNc1ccc(F)cc1 (centres undefined),x,n,x,x,x,x,x,x
Cc1cccc(NS(=O)(=O)c2ccc(C)c(C(=O)NCc3ccncc3)c2)c1,n,n,x,n,n,n,x,x
Cc1cc(C(F)F)n2nc(C(=O)Nc3sc4c(c3C#N)CCC(C)C4)nc2n1 (centres undefined),n,n,n,n,42.2,57.1,48.0,42.0
CC1(C)[C@H]2CC=C(CN3CCC(N4CCC(C(=O)N5CCCC5)CC4)CC3)[C@@H]1C2,n,n,n,n,n,n,x,x
Nc1ccccc1S(=O)(=O)C(F)F,n,n,x,n,n,n,x,x
SMILES,NALP3 yeast inh,V-ATPase pHluor,NALP1 inh,tim23-1 inh,TIM10 inh,tim10-1 inh,tim10-1 confirm,tim10 confirm
CNC(=O)Nc1cccc(-c2cc(-c3c(Cl)cccc3Cl)no2)c1,n,n,n,n,n,n,x,x
Cc1cccc(/C=C2\Oc3cc(OS(C)(=O)=O)ccc3C2=O)c1,n,n,n,n,43,47,37,n
N#C/C(=C\C=C\c1ccccc1[N+](=O)[O-])C(=O)NC1CCCCC1,n,n,n,n,43.0,55.2,47.2,53.0
O=S(=O)(Nc1ccc(-c2ccc3nncn3n2)cc1)c1cccc(F)c1,n,n,x,n,n,n,x,x
C=CCn1c(SCC(=O)N(C)CC(=O)Nc2ccc(C)cc2)nnc1-c1ccncc1,n,n,x,n,n,n,x,x
Cc1c(Br)c([N+](=O)[O-])nn1CC(=O)N1CCN(C23CC4CC(CC(C4)C2)C3)CC1,n,n,n,n,n,n,x,x
O=C(/C(=C/O)N=Nc1ccccc1Cl)c1ccccc1,n,n,n,n,91,43,n,n
C[C@@H]1Cc2c(O)c(O)cc(O)c2C(=O)O1,n,n,n,n,n,n,x,x
Cc1ccc(C(=O)O/N=C(\N)Cc2cccc3ccccc23)cc1,n,n,n,n,42,49,52,73
Cc1cccc(NC(=O)c2ccc(S(=O)(=O)N3CCCCC3)cc2)n1,n,n,n,n,n,n,x,x
O=C(c1cc(COc2ccc(F)cc2Cl)on1)N1CCC(OCc2cccnc2)CC1,n,n,n,n,52.0,53.2,47.8,52.5
CCCCOc1ccc(S(=O)(=O)N2CCN(C)CC2)cc1,n,n,x,n,n,n,x,x
CCCOc1ccc(C(=O)C(CN2CCOCC2)c2ccccc2)cc1 (centres undefined),n,n,n,n,50.2,45.9,46.4,n
CCCN(CC(=O)Nc1ccccc1OC)C(=O)c1ccc(S(=O)(=O)Nc2ccccc2)cc1,n,n,x,n,n,n,x,x
NC(=O)/C(=N\OC(=O)c1ccco1)c1nc(-c2ccc(Br)cc2)cs1,n,n,n,n,45.8,42.6,39.7,43.4
Cc1ccccc1-c1nc(CN2CCN(C(=O)c3ccco3)CC2)c(C)o1,n,n,n,n,n,n,x,x
O=C(c1cccc(S(=O)(=O)Nc2ccc(Br)cc2)c1)N1CCCC1,n,n,x,n,n,n,x,x
CCOP(=O)(OCC)/C(=N/OC(=O)c1ccc(Cl)cc1Cl)C(N)=O,n,n,n,n,n,n,x,x
CC(=O)Nc1ccc(S(=O)(=O)N2CCSC2c2ccc(Cl)cc2)cc1 (centres undefined),n,n,n,n,40,53,39,n
COc1ccccc1CC(=O)O/N=C(\N)Cc1cccc2ccccc12,n,n,n,n,56,67,53,62
COc1ccc(NC(C)=O)cc1S(=O)(=O)NC1CCSc2ccccc21 (centres undefined),n,n,n,n,n,n,x,x
COc1ccccc1Nc1nc(N)nc(CSC(=S)N2CCCCC2C)n1 (centres undefined),n,n,n,n,48.5,42.5,n,n
Cc1ccc(Sc2nc(-c3ccccc3)nnc2C(F)(F)F)cc1,n,n,n,n,41.5,40.0,38.2,n
O=C(NC1CCCC1)c1cccc(Oc2ccccc2)c1,n,n,n,n,42,46,n,32

# Compound activity (PubChem BioAssay)
